Source: PubChem BioAssay
Sampled rows, rich in hits. Any-hit rate of the full collection: about 3%.
Nrf2 block: blocks Nrf2 signaling | A549 ARE-Fluc reporter, luciferase luminescence, 18-24 h | Potency, µM (highest dose often 46 µM), without a hit: at the highest dose activity change, negative = inhibition, actives largely listed as inhibitors | 360,000 compounds, 2.1% hits; also: % is scaled to controls: 0 for no effect and ±100 for the full control effect; nearly all actives have a fitted effect of over 60% in size
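Two sequential reads on A549 ARE_Fluc cells exposed to compound for 18-24 h: a CellTiter-Fluor fluorescence read for viability, then a luciferase luminescence read for Nrf2/ARE activity.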
Nrf2 ARE act: activates Nrf2 signaling; Potency, µM (series often up to 46.1 µM), without a hit: at the top dose activation, hits mostly activators; AID 624171; 410,000 compounds, 0.31% hits; AREc32 ARE-luciferase reporter (MCF7-derived line), luminescence, 24 h; also: % of control where 0% means no effect; nearly all actives have a fitted effect of over 65% in size
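AREc32 cells carrying an ARE-driven firefly luciferase reporter were seeded at 1000 cells/well in OPTI-MEM with 5% FBS, then exposed to compound for 24 hr at 37 deg C. Luminescence was read with Steady-Glo after 30 min at RT.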
rTrxR1 inhibitor: inhibitors of rat thioredoxin reductase 1; O89049; recombinant rTrxR1, NADPH fluorescence consumption, selenite substrate; Potency, µM (titrated, usually from 114 µM), without a hit: top-dose activity change, negative = inhibition, actives largely listed as inhibitors; 390,000 compounds, 1% hits; AID 588453; also: % is scaled to controls: 0 for no effect and ±100 for the full control effect; nearly all actives have a fitted effect of over 65% in size
Target sequence (O89049 whole entry, looked up): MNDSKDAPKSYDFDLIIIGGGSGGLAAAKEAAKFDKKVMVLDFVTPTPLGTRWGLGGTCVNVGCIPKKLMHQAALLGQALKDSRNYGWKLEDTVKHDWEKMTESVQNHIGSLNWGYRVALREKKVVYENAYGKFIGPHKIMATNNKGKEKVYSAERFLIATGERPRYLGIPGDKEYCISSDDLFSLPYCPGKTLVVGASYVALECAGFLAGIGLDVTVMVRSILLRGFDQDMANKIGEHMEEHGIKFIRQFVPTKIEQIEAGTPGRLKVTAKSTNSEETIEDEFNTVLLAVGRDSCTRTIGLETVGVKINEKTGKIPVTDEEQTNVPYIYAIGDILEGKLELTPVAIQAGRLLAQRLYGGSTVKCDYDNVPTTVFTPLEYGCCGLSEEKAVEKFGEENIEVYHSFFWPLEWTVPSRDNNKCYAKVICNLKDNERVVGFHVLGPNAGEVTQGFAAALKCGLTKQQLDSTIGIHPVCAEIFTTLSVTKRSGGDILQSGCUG
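Rat TrxR1 (90 nM in the dispensed reagent) was pre-reduced with 400 uM NADPH for 5 min at room temperature, then incubated with compound for 15 min. After 400 uM selenite was added, NADPH fluorescence (Ex 340/Em 450 nm) was followed for 8 min.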
GALK inhibitor: blocks human galactokinase activity | 270,000 compounds, 0.007% hits | Potency, µM (doses to about 57.5 µM), for the others: top-dose activity change, negative = inhibition, usual class: inhibitors | Purified GALK, Kinase-Glo residual ATP luminescence | P51570 | AID 1868; also: % is scaled to controls: 0 for no effect and ±100 for the full control effect
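The enzyme phosphorylates galactose (100 uM) using ATP (35 uM); inhibition is detected as higher residual ATP, quantified by bioluminescence after 1 h reaction at room temperature, pH 8.0.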
TrxR1 substrate: is turned over as a substrate by rat TrxR1 | 390,000 compounds, 0.01% hits | AID 588456 | purified TrxR1 substrate turnover, NADPH consumption readout | Potency, µM (series often up to 114 µM), without a hit: at the top dose activity change, negative = substrate turnover; also: % is scaled to controls: 0 for no effect and ±100 for the full control effect; nearly all actives have a fitted effect of over 50% in size
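Rat TrxR1, dispensed at 90 nM, was prereduced with 400 uM NADPH (final) for 5 min at ~22 deg C, then incubated with compound 15 min before 400 uM selenite. A first-read NADPH fluorescence drop versus no-compound background flagged substrates.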
A549 tox: counter-screen for Nrf2 inhibitors: cytotoxicity in A549 cells. 390,000 compounds, 0.16% hits. AID 504648. Potency, µM (top dose mostly 46 µM), without a hit: at the top dose activity change, negative = cytotoxicity, usual class: inhibitors. A549 ARE-Fluc cells, CellTiter-Fluor viability, 18-24 h; also: % is scaled to controls: 0 for no effect and ±100 for the full control effect
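A549 ARE-Fluc cells in 5% FBS OPTI-MEM, 5000 cells/well, rested 2 h then exposed to compounds in concentration-response for 18-24 h at 37 °C. Viability by CellTiter-Fluor fluorescence (Ex 405/Em 525) after 30 min; luciferase luminescence (BugLite, 15 min, RT) read afterwards.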
Numbers without * were called inactive; ? = inconclusive; . = not tested or not shown; [ ] = dose if it differs, or a comment. Calls follow the shape of the dose curve; as a rule, active = well fitted curve in the direction sought with a large enough effect; inconclusive = small, poorly fitted or top-dose-only effect, or another doubt; inactive = no such curve, though single readings can be large; an effect the other way counts as inactive or inconclusive. Potency is read from the fitted curve at half-maximal effect.

SMILES	Nrf2 block	Nrf2 ARE act	rTrxR1 inhibitor	GALK inhibitor	TrxR1 substrate	A549 tox
O=C(Nc1nc2ccc(F)cc2s1)c1nc(S(=O)(=O)Cc2ccccc2F)ncc1Cl	?	2.0%	?	.	3.4%	?
Cc1ccc(CNC(=O)c2cc3c(=O)n(C)c4ccccc4c3n2C)o1	-10.1%	-0.5%	?	2.5%	6.4%	-5.0%
COc1cccc(NC(=O)CSc2ccc(-c3ccco3)nn2)c1	-15.2%	20.2%	28.2µM*	-4.6%	5.0%	-6.0%
O=S(=O)(NCC(Nc1ccc(Cl)cc1)c1ccccc1)c1ccc(Cl)cc1 (stereo not given)	20.6µM*	0.3%	-3.9%[0.457 µM]	0.5%	-5.5%	?
CCCCC1=CC2=C(c3ccco3)C(=O)C(C)(OC(=O)c3ccc(OC)cc3)C(=O)C2=CN1CCCOC(C)C (stereo not given)	-10.7%	3.7%	-35.9%	2.4%	-8.1%	-17.9%
O=C(NCCc1ccc(Cl)cc1)c1nc(-c2cccc(F)c2)n2c1CCCCC2	-17.3%	4.4%	-7.3%	.	-15.5%	-4.3%
CC(NC(=O)c1ccc2c(c1)CCN2S(=O)(=O)c1ccc(Cl)cc1)c1ccccc1 (stereo not given)	1.4%	4.5%	19.5%	.	-6.7%	5.6%
CC(=O)c1cccc(NC(=O)CSc2ccc(-c3ccccn3)nn2)c1	20.6µM*	3.1%	18.2%	6.2%	5.0%	-12.9%
CCOc1ccc(NC(=O)CSc2ccc(-c3ccco3)nn2)cc1	?	9.4%	?	-1.1%	4.3%	-4.3%
C/C=C(\C)C(=O)Nc1cccc(C2=NOC3(C2)C[C@@H](C(N)=O)N(C(=O)/C(C)=C/C)C3)c1 (stereo not given in full)	1.5%	-1.1%	18.8%[57.1 µM]	3.2%	5.3%[57.1 µM]	-0.4%
O=C(/C=C/c1ccccc1Cl)c1ccc(O)cc1	1.3%	?	14.3%[57.1 µM]	7.0%	10.1%[57.1 µM]	10.0%
COc1cc(/C=N/N2C(=O)CSC2=S)cc(Br)c1O	8.7%	2.9%	-51.5%	1.0%	6.5%[57.1 µM]	-20.7%
Fc1cccc(Cl)c1Cc1noc(/C=C/c2ccccc2)n1	?	15.8µM*	32.3%	1.2%	9.3%	-0.4%
CCCOc1nc2c(c(=O)n(C)c(=O)n2C)n1C	-22.9%	-0.1%	15.3%	-0.1%	4.0%	-4.4%
CCCc1nc2ccccc2c(C(=O)OCC(=O)Nc2ccc(S(=O)(=O)N3CCOCC3)cc2)c1CC	23.1µM*	0.0%	-1.1%	-1.1%	-6.9%	?
O=C(NC(=S)NNS(=O)(=O)c1ccc(Cl)cc1)c1cccnc1	-23.3%	0.4%	17.8µM*	0.6%	9.3%	6.2%
Cc1ccc(-n2c(SCC(=O)NCc3ccco3)nnc2-c2cccnc2)c(C)c1	-9.9%	2.8%	56.2µM*	-2.1%	-1.9%	0.2%
CCCOc1ccccc1C1CC(=O)Nc2cc3c(cc21)OCCO3 (stereo not given)	20.6µM*	4.1%	8.9%[57.1 µM]	1.0%	-6.3%[57.1 µM]	?
O=C(NCc1ccc2c(c1)OCO2)c1nc(S(=O)(=O)Cc2ccccc2)ncc1Cl	?	-1.9%	11.2µM*	-2.6%	2.7%	-17.9%
Oc1c(C(Nc2ccccn2)c2ccccc2)ccc2cccnc12 (stereo not given)	.	.	50.1µM*	.	-4.2%	.
COC1=CC(=O)c2nc(Cl)ccc2C1=O	.	-4.5%	.	.	.	.
O=C(c1ccccc1Br)N1CCC(c2nc3ccccc3o2)CC1	-26.1%	0.7%	30.1%	.	6.2%	-3.3%
O=C(OCc1cccc(Cl)c1)c1cc(S(=O)(=O)N2CCCCC2)ccc1N1CCOCC1	?	-1.0%	10.2%	1.5%	-0.3%	-9.0%
Cc1ccc2[nH]c3c(N4CCc5ccccc5C4)ncnc3c2c1	7.31µM*	8.6%	-1.8%	.	11.9%	-27.3%
CC1=C(c2ccc(C)cc2)S(=O)(=O)N(Cc2ccc(C(=O)NCc3ccccc3F)cc2)C1=O	-28.3%	0.2%	25.8%[57.1 µM]	.	21.0%[57.1 µM]	11.3%
SMILES	Nrf2 block	Nrf2 ARE act	rTrxR1 inhibitor	GALK inhibitor	TrxR1 substrate	A549 tox
Cc1cccc(C(=O)N2CCc3cc(CNC(=O)CCc4ccccc4)ccc32)c1	.	-1.5%	11.5%[57.1 µM]	.	-2.7%[57.1 µM]	0.5%
COc1cc(C2Nc3cccc4cccc(c34)N2)ccc1OC(C)=O	6.0%	13.2%	10µM*	0.7%	1.2%	-17.4%
COc1ccc2cc(C#N)c(N3CCOCC3)nc2c1	-9.0%	0.1%	14.4%[57.1 µM]	-0.2%	28.7%[57.1 µM]	1.5%
CN1CCN(C(=S)c2ccc(OCC(=O)Nc3cccc(C(F)(F)F)c3)cc2)CC1	14.6µM*	3.5%	-10.1%	-2.4%	-13.4%	-8.7%
C/C=C(/C)C(=O)Nc1cccc(C2=NOC3(C2)C[C@H](C(N)=O)N(C(=O)Cc2ccc([N+](=O)[O-])cc2)C3)c1 (stereo not given in full)	4.2%	0.0%	10.7%[57.1 µM]	-2.7%	-3.8%	-7.4%
COc1ccc(-c2nnc(SCC(=O)NC3CCCC3)nc2-c2ccc(OC)c(OC)c2)cc1OC	.	4.6%	7.9%[57.1 µM]	.	2.4%[57.1 µM]	-5.7%
O=C(Nc1ccc(C(=O)N2CCCc3ccccc32)cc1)c1cccs1	20.6µM*	0.2%	16.8%	-6.9%	-5.1%	?
O=C(CNC(=O)c1cccc([N+](=O)[O-])c1)OCCCC(=O)c1ccc(F)cc1	1.0%	-1.4%	17.1%	.	-4.5%	3.9%
Cc1oc(-c2ccc3c(c2)OCCO3)cc1C(=O)O	9.2µM*	-1.2%	-13.2%	11.9%	7.2%	-5.3%
CSc1ccc(CCNC(=O)c2ccc(CS(=O)Cc3ccc(Cl)cc3)o2)cc1 (stereo not given)	2.8%	-0.3%	1.6%	-10.5%	-3.9%	-1.6%
Cc1ccccc1Cn1c2ccccc2c2cnn(CC(=O)NC(C)CCc3ccccc3)c(=O)c21 (stereo not given)	-7.6%	-0.6%	-5.0%	.	-2.9%	0.7%
Cc1ccc(-n2c(SCC(=O)N3CCc4ccccc43)nc3c([nH]c4ccccc43)c2=O)cc1	.	0.7%	5.8%[57.1 µM]	.	-3.3%[57.1 µM]	4.4%
Cc1ccc2cc(C3C(C#N)=C(N)Oc4c3ccc3cccnc43)c(=O)[nH]c2c1 (stereo not given)	?	-0.6%	12.6µM*	1.9%	-0.1%[57.1 µM]	-3.7%
